Compound activity: PubChem, several laboratories
EP2 mod: EP2 receptor modulators, cAMP readout, primary screen, cell-based, HTRF cAMP, PGE2 stimulation; 260,000 tested, 0.83% active; induction, % at 25 µM; EP2-expressing cells, cAMP HTRF FRET, PGE2 co-stimulation;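 active = compounds whose cAMP rise, as percent of the full-agonist control response, exceeds 60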;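 also: rat C6 glioma line stably carrying human EP2 under a CMV promoter; the protocol text gives 20 µM as final concentration; 100% = response of wells given 1 µM PGE2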
S1P3 antagonist: S1P3 receptor antagonists, primary screen, cell-based. 170,000 tested, 0.27% active. inhibition, % at 4.98 µM. Sphingosine 1-phosphate receptor 3 (Homo sapiens), Q99500. CHO S1P3 NFAT-BLA reporter, FRET fluorescence, antagonist mode;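 active = inhibition above the plate cutoff, the mean inhibition of test wells on that plate plus 3 SD, cut at about 28% in these data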;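 also: cells challenged with S1P at its EC80 of 0.8 µM; blue over green emission ratio from cleaved BLA substrate after 4 h stimulation; 0% = S1P-stimulated wells and 100% = unstimulated DMSO-only wells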
S1P4 ag: S1P4 receptor agonists, primary screen, cell-based | S1P4-expressing cell line, agonist reporter assay | AID 1509, 2009 | activation, % at 4.98 µM | Sphingosine 1-phosphate receptor 4 (Homo sapiens), O95977 | 220,000 tested, 0.35% active; in the data active = activation above about 11%;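 also: 0% = DMSO vehicle and 100% = reference agonist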
Target sequence (O95977 whole entry, looked up): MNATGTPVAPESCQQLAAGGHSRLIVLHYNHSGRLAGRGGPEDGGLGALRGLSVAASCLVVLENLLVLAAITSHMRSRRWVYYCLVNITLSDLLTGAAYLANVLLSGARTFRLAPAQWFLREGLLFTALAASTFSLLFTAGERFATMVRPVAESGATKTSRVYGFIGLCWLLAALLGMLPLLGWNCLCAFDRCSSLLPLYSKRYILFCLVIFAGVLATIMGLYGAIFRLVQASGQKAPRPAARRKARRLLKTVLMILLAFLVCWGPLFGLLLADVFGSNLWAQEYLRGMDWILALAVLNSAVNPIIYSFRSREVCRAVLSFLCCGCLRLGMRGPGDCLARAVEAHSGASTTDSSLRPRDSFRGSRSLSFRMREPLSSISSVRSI
PGE2 EP2 inh: human EP2 receptor antagonists, primary screen, TR-FRET cAMP, C6 glioma cells; C6 glioma cells expressing human EP2; cells stimulated with saturating PGE2; 260,000 tested, 0.52% active; Prostaglandin E2 receptor EP2 subtype (Homo sapiens), P43116; inhibition, % at 25 µM;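 active = percent inhibition above 40 after rounding to a whole number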;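 also: rat C6 glioma host cells with rolipram phosphodiesterase inhibitor present; the protocol text gives 20 µM as final concentration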
S1P4 antagonist: S1P4 receptor antagonists, primary screen, cell-based; inhibition, % at 4.98 µM; S1P4-expressing cells, antagonist mode, reporter read-out; AID 1510, 2009; 220,000 tested, 0.26% active; in the data active = inhibition above about 29%;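 also: 0% = wells stimulated with agonist and 100% = vehicle wells without agonist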
Pf gamet viab: late stage P. falciparum gametocyte viability inhibitors, primary screen, ATP luminescence, HTS; AID 743093, 2013; 150,000 tested, 0.065% active; inhibition, % at 10.9 µM; P. falciparum stage V gametocytes, 24 h;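 active = inhibition above the mean plus 3 SD of compounds within the control limits, set per campaign, cut at about 38% in these data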;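 also: 0% = DMSO wells and 100% = medium only without gametocytes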
EP2 confirm: cAMP induction in EP2, EP4, beta2-AR and parental cells, confirmation, counter-screen for EP2 modulator project, cell-based, five parallel assays, C6 glioma, HEK293; shares compounds with EP2 mod; cAMP HTRF induction; plus low (about EC15) PGE2 agonist; 1,300 tested, 47% active; calls only at 20 µM (by protocol);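 active = cAMP induction above 50% in the main assay while under 30% in all four parallel counter assays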;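 also: rat C6 glioma cells stably expressing human EP2 receptor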
* marks the source's active call; other numbers are inactive results; i = inactive; · = no result shown; + = active, no number. Only some compounds are listed: those with a hit (about 1.9% of all), similar ones and a draw of the others.

SMILES	EP2 mod	S1P3 antagonist	S1P4 ag	PGE2 EP2 inh	S1P4 antagonist	Pf gamet viab	EP2 confirm
N#Cc1cc2c(nc1SCC(=O)Nc1cccc(F)c1)CCC2	11.0	·	·	14.1	·	·	·
Cc1ccccc1Nc1c(-c2ccccn2)nc2ccccn12	65.9*	3.0	-1.3	8.6	-1.4	-1.1	i
O=[N+]([O-])c1ccc(Cl)c2c1C1C=CCC1C(c1ccccn1)N2 (stereo not drawn)	75.0*	-3.9	-1.3	10.9	-2.8	5.9	+
Cc1ccc(C(O)CN2CCC(O)(c3ccccc3F)CC2)cc1C (stereo not drawn)	-60.8	·	·	4.4	·	·	·
C=CCSc1nc(N(CC)CC)c2sccc2n1	66.7*	·	0.5	14.0	0.7	-0.1	i
O=C(CN1CCCC1c1nc(-c2ccncc2)n[nH]1)N1CCc2ccccc21 (stereo not drawn)	-10.2	·	·	·	·	·	·
COc1ccc(OC)c(-c2[nH]nc3c2C(c2cccc(Cl)c2)C(C#N)=C(N)O3)c1 (stereo not drawn)	3.8	·	·	6.1	·	·	·
O=C(O)CCCCCCCCCCCc1ccccc1	77.8*	-12.6	-0.9	9.6	-3.1	·	+
O=C(O)CCCC(=O)Nc1ccccc1N1CCCCC1	9.2	·	·	10.6	·	·	·
CCOC(=O)CSc1ncnc2c1sc1nc(N3CCOCC3)c3c(c12)CCCC3	75.5*	·	1.7	10.3	-15.8	·	+
Cc1ccn2c(Nc3ccccc3C)c(-c3ccccn3)nc2c1	65.6*	20.8	0.2	13.9	5.4	-1.9	i
OC1(c2ccc(Cl)cc2)CN(c2ccccc2)C2=[N+]1CCS2 (stereo not drawn)	67.8*	9.5	1.0	4.4	-12.4	-7.4	+
COc1ccc(OC)c(C2=Nn3c(nnc3-c3ccco3)SC2)c1	74.3*	·	-0.6	1.5	11.2	15.4	+
O=S(=O)(NCc1cccnc1)c1cccn1-c1ncc(C(F)(F)F)cc1Cl	-55.0	-12.3	-1.2	3.8	-4.5	11.0	·
COc1cc(C=O)ccc1OCCOCCOc1ccc(Cl)cc1	-20.4	·	-0.9	7.9	-6.3	-12.7	·
CCCCOc1ccc(-c2c(C(=O)Nc3ccccc3)c(C)[nH]c(=S)c2C#N)cc1	72.8*	1.7	1.1	19.2	-2.2	-2.9	i
O=c1c2c(-c3cccs3)csc2ncn1-c1ccc(Br)cc1	22.2	·	0.6	3.9	-12.7	6.8	·
COc1cc(NC(=O)CSc2nnnn2-c2ccc(OC)c(OC)c2)cc(OC)c1	-11.7	·	·	6.2	·	·	·
O=S(=O)(c1ccccc1)N(Cc1nc(-c2ccccc2)no1)C1CCCCC1	82.5*	21.0	1.8	14.8	-19.9	5.4	+
Cc1ccc(Oc2nc(-c3ccccc3)ncc2S(C)(=O)=O)cc1	74.9*	·	0.2	15.4	-22.6	·	i
CCC(=O)NCCc1nc(-c2ccccc2)no1	·	·	·	15.1	·	-19.6	·
O=c1[nH]n(-c2cccc3cccnc23)c(=O)c2ccccc12	23.4	-0.1	0.1	7.1	-25.0	·	·
CC1CCN(c2ccccc2NC(=O)c2ccc(F)cc2)CC1	75.3*	·	0.7	2.1	4.0	19.1	i
CC1=C(C(=O)OC(C)C)C(c2ccc3c(c2)OCO3)C2=C(CC(C)(C)CC2=O)N1 (stereo not drawn)	7.7	·	·	9.4	·	·	·
O=C(CCCN1C(=O)/C(=C\c2ccccc2)SC1=S)Nc1ccc(O)cc1	-86.2	-7.7	-1.1	17.2	9.1	-19.9	·
COC(=O)c1c(NC(=O)Cc2cccs2)sc2c1CCCC2	55.5	-9.4	-0.6	14.3	-7.2	-13.3	i
CSc1nc(NCc2ccco2)c2ccccc2n1	65.5*	·	-0.7	15.5	-9.1	·	i
O=C(Nc1nccs1)c1c(O)c2c([nH]c1=O)CCCC2	7.2	-2.0	0.1	4.4	1.1	2.2	·
CCOc1cc(S(=O)(=O)NCCc2cccc(C)c2)c(OCC)cc1-n1cnnn1	68.3*	-3.5	-0.1	4.8	-6.4	·	i
CCOC(=O)CNC(=O)c1ccc2c(c1)OCCO2	69.1*	5.3	0.8	13.6	-13.8	-11.1	i
